Results on nine compounds are retold here after PubChem BioAssay (Tox21).

Experiment [1] is described as follows: qHTS assay to identify small molecule agonists of the sonic hedgehog signaling (Shh) pathway (AID 1259368; calls by dose curve;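 further: NIH/3T3-derived 3T3Gli1-Luc cells carrying a stable Gli1-driven firefly luciferase reporter; series mostly up to about 92 µM; nearly all actives have a fitted effect of over 15% in size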). In outline:
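A Gli1 transcriptional response element controlled firefly luciferase in 3T3Gli1-Luc cells. Compounds and a positive control were added 4 hr after plating, and cells were incubated a further 24 hr at 37 C before luminescence detection.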
A general note: Quantitative high-throughput screening tests each substance at several concentrations.

The nature of experiment [2]: qHTS assay to identify small molecule antagonists of the sonic hedgehog signaling (Shh) pathway (AID 1259369; calls by dose curve; further: nearly all actives have a fitted effect of over 45% in size). The gist of the method:
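For antagonist detection, the reporter line received test compounds together with conditioned medium, incubated 24hr at 37 C, 5% CO2, then luminescence was recorded following 30min room-temperature luciferase reagent incubation.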

Experiment [3] concerns the target Estrogen receptor beta (Homo sapiens) (UniProt Q92731). Briefly: qHTS assay to identify small molecule antagonists of the estrogen receptor beta (ER-beta) signaling pathway (AID 1259378; active means well fitted inhibition curve with a large enough effect in the signal ratio in the repeat runs, not every such curve was filed as active; the % refers to the signal ratio). In outline:
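ER-beta-UAS-bla HEK293T (GripTite) cells in 2% charcoal-stripped FBS medium were preincubated 6 hr at 37C, dosed with compound, then stimulated with 1 nM E2 (final) for 16 hr; beta-lactamase reporter read by B/G FRET fluorescence after 2 hr substrate loading.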

The nature of experiment [4]: qHTS assay to identify small molecule agonists of the estrogen receptor beta (ER-beta) signaling pathway - cell viability counter screen (AID 1259380). Further: nearly all actives have a fitted effect of over 30% in size. In outline: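 CellTiter-Glo read, 30 min RT, same wells as bla assay; cells ER-beta-UAS-bla HEK293T; 16 hr compound, 37C; medium 2% charcoal-stripped FBS.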
Experiment [5] in a line: qHTS assay to identify small molecule antagonists of the estrogen receptor beta (ER-beta) signaling pathway - cell viability counter screen (AID 1259382). Further: series mostly up to about 92 µM; nearly all actives have a fitted effect of over 55% in size. The gist of the method: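 In this multiplexed counter screen, cells were seeded at 2,000 per well in medium with 2% charcoal-stripped FBS and incubated 6 hr before compound and 1nM final E2 were added. Sixteen hours later, ATP-based luminescence reported viability.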

A short description of experiment [6]: qHTS assay to identify small molecule agonists or antagonists of the thyroid stimulating hormone receptor (TSHR) signaling pathway - wild type cell line counter screen (AID 1259384; calls by dose curve). The gist of the method: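 Wild-type HEK293 cells were plated 18 h at 37 C/5% CO2, pin-dosed with compound plus Ro20-1724 medium, held 30 min at room temperature, then given cAMP-d2 and anti-cAMP-cryptate; fluorescence was read after 1 h. Fifteen concentrations, triplicate.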

Experiment [7] concerns the target Thyrotropin receptor (Homo sapiens) (UniProt P16473). Briefly: qHTS assay to identify small molecule antagonists of the thyroid stimulating hormone receptor (TSHR) signaling pathway (AID 1259385; calls by dose curve; further: nearly all actives have a fitted effect of over 20% in size). The gist of the method:
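TSHR-HEK293 cells were plated and held 18 h at 37C/5% CO2, then given compound plus Ro20-1724 and stimulated with TSH at 1.5 ng/mL final. After 30 min at room temperature, cAMP was detected with cAMP-d2/anti-cAMP-cryptate (1 h) by fluorescence.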

Experiment [8] in a line: qHTS assay to identify small molecule agonists of the estrogen receptor alpha (ER-alpha) signaling pathway in the presence of an antagonist - cell viability counter screen (AID 1259386).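 Further: series mostly up to about 92 µM; cells exposed to compounds for 22 h at 37 °C before the viability read; nearly all actives have a fitted effect of over 30% in size.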 In outline:
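Viability counter screen using VM7Luc4E2 (full-length ER-alpha, four ERE-luciferase). The cells were treated with compounds alongside ICI-182,780 10.0nM for 22hr, and live-cell protease fluorescence was quantified with CellTiter-Fluor.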

The nature of experiment [9]: qHTS assay to identify small molecule antagonists of the progesterone receptor (PR) signaling pathway - cell viability counter screen (AID 1346798). Further: series mostly up to about 92 µM; nearly all actives have a fitted effect of over 50% in size. The gist of the method: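 Luminescence readout (CellTiter-Glo, 30 min, RT) of viability in PR-UAS-bla HEK293T cells exposed to compound and R5020 agonist for 16 hr at 37C, 5% CO2; run in the same wells as the beta-lactamase reporter read.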

A short description of experiment [10]: qHTS assay to identify small molecule agonists of the progesterone receptor (PR) signaling pathway - cell viability counter screen (AID 1346799; calls by dose curve; further: nearly all actives have a fitted effect of over 45% in size). The gist of the method:
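HEK293T PR-UAS-bla, 3,000 cells/well, 2% charcoal-stripped FBS; 6 h settle, compound 16 h at 37C/5% CO2; LiveBLAzer 2 h RT, then CellTiter-Glo 30 min RT, luminescence read.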

Experiment [11] in a line: qHTS assay to identify small molecule antagonists of the TGF-beta/Smad signaling pathway - cell viability counter screen (AID 1346824). Further: nearly all actives have a fitted effect of over 50% in size. The gist of the method:
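SBE-bla HEK 293T cells were plated overnight at 37 C, then given compounds in DMSO plus TGF-beta1 (added as 0.25 ng/mL solution) for 5 hr. After the bla read, CellTiter-Glo was added to the same wells and luminescence read after 30 min at room temperature.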

Experiment [12] can be described thus: qHTS assay to identify small molecule agonists of the TGF-beta/Smad signaling pathway - cell viability counter screen (AID 1346829). Further: top concentration of the series differs between compounds; nearly all actives have a fitted effect of over 45% in size. In outline: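 Compound-treated SBE-bla HEK 293T cells (5 hr, 37 C) were assessed for viability with CellTiter-Glo in parallel with the reporter read.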
Experiment [13] can be described thus: qHTS assay to identify small molecule agonists of the TGF-beta/Smad signaling pathway (AID 1346859; active means well fitted activation curve with a large enough effect in the signal ratio in the repeat runs, not every such curve was filed as active; the % refers to the signal ratio; further: series mostly up to about 77 µM). In outline:
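Read-out: fluorescence at 460 and 530 nm (405 nm excitation) after a 2 hr room-temperature incubation with beta-lactamase FRET substrate. SBE-bla HEK 293T cells had been treated with test compounds for 5 hr at 37 C.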

The target of experiment [14] is Thyrotropin-releasing hormone receptor (Homo sapiens) (UniProt P34981). The experiment can be described thus: qHTS assay to identify small molecule antagonists of the thyrotropin-releasing hormone receptor (TRHR) signaling pathway (AID 1346877; active means well fitted inhibition curve with a large enough effect in the repeat runs, not every such curve was filed as active; further: series mostly up to about 51 µM). The gist of the method: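 Following an 18 h incubation at 37 °C and a 2 h calcium dye load, TRHR-HEK293 cells were exposed to compound (5 min, room temperature) and challenged with TRH, 1 nM final.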

The nature of experiment [15]: qHTS assay to identify small molecule agonists of the androgen receptor (AR) signaling pathway in the presence of an antagonist - cell viability counter screen (AID 1259379).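 Further: MDA-kb2 human breast cancer cells carrying an MMTV luciferase reporter; series mostly up to about 92 µM; nearly all actives have a fitted effect of over 25% in size.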 The gist of the method: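 Seed MDA-kb2 at 3,000 cells/well; incubate 5 hr, 37C, 0% CO2. Add nilutamide to 3.0uM final, then pin compounds at 15 concentrations. Incubate 16 hr. Add CellTiter-Fluor at 15 hr, read fluorescence after 1 hr.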

Experiment [16] concerns the target Androgen receptor (Homo sapiens) (UniProt P10275). Briefly: qHTS assay to identify small molecule agonists of the androgen receptor (AR) signaling pathway in the presence of an antagonist (AID 1259381; calls by dose curve; further: nearly all actives have a fitted effect of over 15% in size; further: potency means the concentration at half of the fitted maximal effect). In outline:
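Test compounds at 15 concentrations were incubated for 16hr with MDA-kb2 reporter cells in presence of 3.0uM nilutamide (final). Signal: ONE-Glo luciferase luminescence.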

Experiment [17] concerns the target Estrogen receptor (Homo sapiens) (UniProt P03372). The experiment can be described thus: qHTS assay to identify small molecule agonists of the estrogen receptor alpha (ER-alpha) signaling pathway in the presence of an antagonist (AID 1259383; calls by dose curve; further: top concentration of the series differs between compounds; nearly all actives have a fitted effect of over 15% in size). In outline:
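Stably transfected VM7Luc4E2 reporter cells, kept 5 days in charcoal-stripped serum, received ICI-182,780 at 10.0nM final before compound addition. Following 22hr incubation at 37C and 5% CO2, luciferase signal was read by luminescence.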

Experiment [18] addresses Progesterone receptor (Homo sapiens) (UniProt P06401). The experiment can be described thus: qHTS assay to identify small molecule agonists of the progesterone receptor (PR) signaling pathway (AID 1346784; calls by dose curve; further: nearly all actives have a fitted effect of over 30% in size). In outline:
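HEK 293T PR-UAS-bla reporter cells, 2% charcoal-stripped FBS; 6 hr settle at 37C/5% CO2, compound (DMSO) 16 hr, LiveBLAzer B/G FRET substrate 2 hr RT, fluorescence intensity read.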

For experiment [19] the target is unchanged. The experiment can be described thus: qHTS assay to identify small molecule antagonists of the progesterone receptor (PR) signaling pathway (AID 1346795; active means well fitted inhibition curve with a large enough effect in the signal ratio in the repeat runs, not every such curve was filed as active; the % refers to the signal ratio). In outline: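 Beta-lactamase reporter, HEK293T PR-UAS-bla line; 2% charcoal-stripped FBS; 6 hr pre-incubation, 37C/5% CO2. Compound + R5020 1 nM final, 16 hr. LiveBLAzer B/G FRET substrate, 2 hr RT; fluorescence intensity read.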

Each structure is given as a SMILES string. Values without a mark were called inactive. Records with an inconclusive call do not appear. Active and inactive are the calls of the source. Unless noted, the call rests on the fitted dose curve; in most records, active means well fitted curve in the direction sought with a large enough effect in the repeat runs; inconclusive means weak or mixed curves; inactive means no such curve, though single readings can be large; an effect the other way counts as inactive or inconclusive.

Sequence of Thyrotropin receptor (Homo sapiens) (P16473 whole entry, looked up): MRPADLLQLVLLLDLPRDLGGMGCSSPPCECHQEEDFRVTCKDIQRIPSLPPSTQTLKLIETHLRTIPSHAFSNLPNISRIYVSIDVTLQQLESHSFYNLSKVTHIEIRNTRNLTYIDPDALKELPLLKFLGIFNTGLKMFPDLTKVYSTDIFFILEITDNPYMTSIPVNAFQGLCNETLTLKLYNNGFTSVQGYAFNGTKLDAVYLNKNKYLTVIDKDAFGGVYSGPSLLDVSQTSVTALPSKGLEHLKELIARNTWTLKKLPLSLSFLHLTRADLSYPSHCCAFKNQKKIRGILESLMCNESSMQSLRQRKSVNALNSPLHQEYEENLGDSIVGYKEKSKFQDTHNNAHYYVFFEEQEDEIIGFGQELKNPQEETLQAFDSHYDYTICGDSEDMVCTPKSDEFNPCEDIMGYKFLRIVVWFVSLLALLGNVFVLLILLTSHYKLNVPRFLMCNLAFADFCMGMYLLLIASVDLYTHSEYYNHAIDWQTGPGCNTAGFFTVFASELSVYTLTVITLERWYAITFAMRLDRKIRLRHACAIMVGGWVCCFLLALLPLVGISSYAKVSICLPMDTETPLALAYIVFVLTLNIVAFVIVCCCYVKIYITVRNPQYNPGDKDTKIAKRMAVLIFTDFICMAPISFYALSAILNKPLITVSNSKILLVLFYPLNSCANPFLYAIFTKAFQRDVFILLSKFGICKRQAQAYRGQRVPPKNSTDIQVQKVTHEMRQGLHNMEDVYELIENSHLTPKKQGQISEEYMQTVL
Sequence of Androgen receptor (Homo sapiens) (P10275 whole entry, looked up): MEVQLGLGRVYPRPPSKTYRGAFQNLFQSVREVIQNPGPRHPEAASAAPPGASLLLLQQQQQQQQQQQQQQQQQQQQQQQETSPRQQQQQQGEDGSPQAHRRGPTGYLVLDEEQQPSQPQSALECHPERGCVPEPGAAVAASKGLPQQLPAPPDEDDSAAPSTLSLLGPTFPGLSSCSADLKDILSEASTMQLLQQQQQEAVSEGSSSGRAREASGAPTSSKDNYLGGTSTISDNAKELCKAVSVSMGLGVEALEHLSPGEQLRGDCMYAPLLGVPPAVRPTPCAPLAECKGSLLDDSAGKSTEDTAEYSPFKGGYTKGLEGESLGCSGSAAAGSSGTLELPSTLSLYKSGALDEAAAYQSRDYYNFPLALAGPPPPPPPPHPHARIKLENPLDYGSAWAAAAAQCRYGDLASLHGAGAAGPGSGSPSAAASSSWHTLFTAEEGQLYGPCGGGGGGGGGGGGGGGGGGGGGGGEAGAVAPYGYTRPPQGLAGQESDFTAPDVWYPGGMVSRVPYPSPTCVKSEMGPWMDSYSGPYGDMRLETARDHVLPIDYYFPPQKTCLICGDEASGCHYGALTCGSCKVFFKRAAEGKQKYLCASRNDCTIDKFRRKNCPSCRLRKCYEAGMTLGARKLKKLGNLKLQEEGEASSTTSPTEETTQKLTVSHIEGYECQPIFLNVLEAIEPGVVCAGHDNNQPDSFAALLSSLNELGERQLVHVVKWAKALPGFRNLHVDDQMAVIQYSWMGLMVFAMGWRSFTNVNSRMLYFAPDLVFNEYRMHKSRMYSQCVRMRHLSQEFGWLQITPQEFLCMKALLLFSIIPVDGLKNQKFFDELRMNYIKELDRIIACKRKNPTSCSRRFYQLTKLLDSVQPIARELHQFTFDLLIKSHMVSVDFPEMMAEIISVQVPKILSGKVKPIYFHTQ
Sequence of Thyrotropin-releasing hormone receptor (Homo sapiens) (P34981 whole entry, looked up): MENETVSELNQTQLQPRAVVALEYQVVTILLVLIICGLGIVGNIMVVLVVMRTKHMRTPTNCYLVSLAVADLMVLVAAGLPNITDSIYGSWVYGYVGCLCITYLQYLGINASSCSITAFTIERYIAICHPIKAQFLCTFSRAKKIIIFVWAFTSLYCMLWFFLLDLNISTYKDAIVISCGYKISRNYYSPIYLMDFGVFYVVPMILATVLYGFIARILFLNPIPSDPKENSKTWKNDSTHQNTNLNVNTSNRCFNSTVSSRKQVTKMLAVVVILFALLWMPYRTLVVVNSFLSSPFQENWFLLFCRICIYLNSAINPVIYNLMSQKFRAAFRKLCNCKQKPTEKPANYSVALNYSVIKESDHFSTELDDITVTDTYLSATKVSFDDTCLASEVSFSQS
Sequence of Estrogen receptor (Homo sapiens) (P03372 whole entry, looked up): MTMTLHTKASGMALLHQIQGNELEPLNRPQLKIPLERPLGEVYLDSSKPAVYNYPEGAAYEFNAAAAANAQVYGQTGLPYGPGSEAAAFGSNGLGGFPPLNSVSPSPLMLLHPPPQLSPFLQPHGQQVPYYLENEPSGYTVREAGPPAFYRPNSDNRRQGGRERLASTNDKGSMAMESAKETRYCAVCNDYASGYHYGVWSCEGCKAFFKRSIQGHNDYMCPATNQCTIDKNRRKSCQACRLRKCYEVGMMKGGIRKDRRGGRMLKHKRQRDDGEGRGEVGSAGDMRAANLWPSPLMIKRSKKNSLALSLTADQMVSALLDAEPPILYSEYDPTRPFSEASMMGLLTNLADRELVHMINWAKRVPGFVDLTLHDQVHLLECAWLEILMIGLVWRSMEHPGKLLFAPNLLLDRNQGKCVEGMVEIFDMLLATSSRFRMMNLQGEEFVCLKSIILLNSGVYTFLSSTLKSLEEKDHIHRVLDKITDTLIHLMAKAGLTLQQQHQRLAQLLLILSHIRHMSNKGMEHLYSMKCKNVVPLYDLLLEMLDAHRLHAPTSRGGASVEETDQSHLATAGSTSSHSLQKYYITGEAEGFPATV
Sequence of Progesterone receptor (Homo sapiens) (P06401 whole entry, looked up): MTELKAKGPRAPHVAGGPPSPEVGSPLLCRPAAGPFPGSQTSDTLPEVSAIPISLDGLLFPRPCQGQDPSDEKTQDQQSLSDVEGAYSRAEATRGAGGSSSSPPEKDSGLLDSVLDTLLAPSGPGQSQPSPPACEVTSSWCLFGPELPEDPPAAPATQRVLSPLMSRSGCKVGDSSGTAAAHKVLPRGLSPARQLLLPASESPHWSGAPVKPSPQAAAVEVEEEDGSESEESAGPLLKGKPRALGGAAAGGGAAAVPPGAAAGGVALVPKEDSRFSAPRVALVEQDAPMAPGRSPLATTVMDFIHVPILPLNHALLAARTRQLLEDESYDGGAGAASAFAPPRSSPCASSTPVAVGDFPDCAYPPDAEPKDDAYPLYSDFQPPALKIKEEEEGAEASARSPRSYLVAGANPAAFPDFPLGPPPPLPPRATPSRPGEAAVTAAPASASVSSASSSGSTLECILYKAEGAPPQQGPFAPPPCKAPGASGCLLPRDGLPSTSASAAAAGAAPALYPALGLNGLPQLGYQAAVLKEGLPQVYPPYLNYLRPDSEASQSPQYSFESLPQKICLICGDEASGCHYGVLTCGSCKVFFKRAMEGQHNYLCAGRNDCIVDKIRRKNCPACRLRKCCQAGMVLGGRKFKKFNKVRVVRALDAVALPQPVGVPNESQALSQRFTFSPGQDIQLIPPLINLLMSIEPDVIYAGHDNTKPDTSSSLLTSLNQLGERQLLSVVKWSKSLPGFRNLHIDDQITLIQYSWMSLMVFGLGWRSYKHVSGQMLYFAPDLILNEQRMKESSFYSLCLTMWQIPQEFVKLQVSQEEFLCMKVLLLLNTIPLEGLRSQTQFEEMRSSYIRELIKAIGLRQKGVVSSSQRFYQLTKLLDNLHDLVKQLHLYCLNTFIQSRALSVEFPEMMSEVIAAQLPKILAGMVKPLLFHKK
Sequence of Estrogen receptor beta (Homo sapiens) (Q92731 whole entry, looked up): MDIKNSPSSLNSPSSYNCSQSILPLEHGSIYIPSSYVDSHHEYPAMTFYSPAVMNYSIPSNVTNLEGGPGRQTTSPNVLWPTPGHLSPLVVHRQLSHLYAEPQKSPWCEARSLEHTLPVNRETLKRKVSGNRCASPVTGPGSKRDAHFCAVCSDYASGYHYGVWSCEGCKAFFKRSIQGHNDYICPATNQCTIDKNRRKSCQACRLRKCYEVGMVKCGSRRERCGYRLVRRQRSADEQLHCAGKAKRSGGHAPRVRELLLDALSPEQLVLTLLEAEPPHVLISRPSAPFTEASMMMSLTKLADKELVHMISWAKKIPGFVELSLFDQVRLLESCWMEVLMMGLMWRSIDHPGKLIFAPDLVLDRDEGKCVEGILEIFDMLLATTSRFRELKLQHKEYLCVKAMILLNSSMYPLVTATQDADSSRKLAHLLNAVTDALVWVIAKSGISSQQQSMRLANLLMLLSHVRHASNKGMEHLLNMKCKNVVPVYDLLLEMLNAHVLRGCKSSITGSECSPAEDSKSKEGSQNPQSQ

Take `OC[C@H]1O[C@@H]2O[C@H]3[C@H](O)[C@@H](O)[C@@H](O[C@H]4[C@H](O)[C@@H](O)[C@@H](O[C@H]5[C@H](O)[C@@H](O)[C@@H](O[C@H]6[C@H](O)[C@@H](O)[C@@H](O[C@H]7[C@H](O)[C@@H](O)[C@@H](O[C@H]8[C@H](O)[C@@H](O)[C@@H](O[C@H]9[C@H](O)[C@@H](O)[C@@H](O[C@H]1[C@H](O)[C@H]2O)O[C@@H]9CO)O[C@@H]8CO)O[C@@H]7CO)O[C@@H]6CO)O[C@@H]5CO)O[C@@H]4CO)O[C@@H]3CO`: the Potency entry in experiment [1], in [2], in experiment [3], in [4], in experiment [5] and in experiment [7] was “inactive” in each case. Further, the Potency entry in experiment [9] and in experiment [10] was “inactive” in each case. The compound was called inactive in experiment [6], in [8], in [11], in [12], in experiment [13] and in [14].
Take `CCCC(=O)O[C@]1(C(=O)CCl)[C@@H](C)C[C@H]2[C@@H]3CCC4=CC(=O)C=C[C@]4(C)[C@@]3(F)C(=O)C[C@@]21C`: the Potency result in experiment [1], in experiment [2], in experiment [15], in [4], in experiment [5] and in experiment [17] was “inactive” each time. Also, in [16], the Potency was 4.7 nM (active). Moreover, the compound was called inactive in [6], in experiment [8], in experiment [11], in [12], in [13] and in experiment [14].
Take `CO[Si](CCCNCCC[Si](OC)(OC)OC)(OC)OC`: the Potency entry in experiment [1], in experiment [2], in experiment [15], in experiment [4], in experiment [5] and in experiment [17] was “inactive” each time. Besides, the Potency entry in [7], in [18], in experiment [9] and in experiment [10] was “inactive” throughout. The result in [6], in experiment [8], in experiment [11], in [12], in experiment [13] and in experiment [14] was inactive.
For `CC1(C)OC(=O)Nc2ccc(Br)cc21`, the Potency result in experiment [1], in experiment [2], in experiment [4], in [16], in experiment [17] and in experiment [7] was “inactive” throughout. The Potency result in experiment [18], in experiment [9] and in experiment [10] was “inactive” each time. For the same compound, the compound was called inactive in experiment [6], in [8], in experiment [12], in experiment [13] and in experiment [14].
On to `CC(C)CCCC(C)CCCC(C)CCCCC(C)CCCC(C)CCCC(C)C` (centres undefined), for which the Potency result in experiment [1], in [2], in experiment [15], in experiment [4], in experiment [7] and in [18] was “inactive” in each case. In addition, the Potency entry in experiment [19] and in experiment [9] was “inactive” throughout. Also, the outcome in [6], in [8], in experiment [11], in experiment [12] and in experiment [13] was inactive.
In the case of `c1ccc2cnncc2c1`, the Potency entry in experiment [1], in experiment [2], in experiment [15], in [4], in [17] and in [7] was “inactive” throughout. Besides, the Potency result in [18], in experiment [19], in experiment [9] and in experiment [10] was “inactive” throughout. The outcome in [8], in [11], in experiment [12], in [13] and in experiment [14] was inactive.
Turning to `C=C(C)C(=O)NCCC[N+](C)(C)C`, the Potency entry in experiment [1], in experiment [2], in experiment [15], in [4], in experiment [5] and in [17] was “inactive” each time. The Potency result in experiment [19] and in experiment [10] was “inactive” each time. Moreover, the compound was called inactive in experiment [6], in experiment [8], in [11], in [12] and in experiment [13].
As to `Cc1c(F)cc2c(=O)c(C(=O)O)cn3c2c1CCC3C` (centres undefined), the Potency result in experiment [1], in [2], in experiment [4], in experiment [16], in [5] and in [17] was “inactive” each time. The Potency entry in [7], in experiment [18], in experiment [19], in experiment [9] and in [10] was “inactive” each time. The result in [6], in [8], in [11], in [12] and in [14] was inactive.
Consider `CC(C)c1cccc(C(C)C)c1N`, for which the Potency result in [1], in experiment [2], in [15], in [4], in experiment [5] and in experiment [17] was “inactive” throughout. Further, the Potency result in experiment [18], in [19], in [9] and in experiment [10] was “inactive” throughout. Moreover, the result in experiment [8], in experiment [11], in experiment [12], in experiment [13] and in [14] was inactive.
